± gives the standard deviation of the averaged measurements. Whole data set: some 4,100 sequences, median “arbitrary fluorescence units” near 780, cut for the highest 2% near 22,000. The sample holds the highest values, similar sequences and a random draw of the others, so the mix is not that of the screen.

The assay deals with T1, ETS1 (UniProt P14921).
T1 sequence: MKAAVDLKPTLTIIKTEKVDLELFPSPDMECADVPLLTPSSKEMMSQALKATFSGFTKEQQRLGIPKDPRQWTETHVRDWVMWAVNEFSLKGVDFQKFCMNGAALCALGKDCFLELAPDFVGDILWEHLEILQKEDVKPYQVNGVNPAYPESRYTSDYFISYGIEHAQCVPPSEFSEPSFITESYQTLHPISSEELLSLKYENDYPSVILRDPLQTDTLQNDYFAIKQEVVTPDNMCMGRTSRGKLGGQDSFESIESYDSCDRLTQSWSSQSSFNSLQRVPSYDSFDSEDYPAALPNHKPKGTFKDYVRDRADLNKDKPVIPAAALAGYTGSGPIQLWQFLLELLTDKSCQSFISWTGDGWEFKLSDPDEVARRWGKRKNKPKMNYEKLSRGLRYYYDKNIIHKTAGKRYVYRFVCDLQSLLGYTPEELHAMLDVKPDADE
Description: ETS1 binding intensity (PBM fluorescence), ETS1 alone (arbitrary fluorescence units); higher = stronger binding. The note with it: ETS1 concentration 1 nM; RUNX1 concentration 0 nM. How it is done:
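gcPBM on 36-bp genomic-derived probes (partner site mutated) containing one ETS1 site and no RUNX1 site. Recombinant human ETS1 (1 nM) was incubated alone or with RUNX1 (25 nM) and detected by anti-ETS1 antibody fluorescence. Values are medians over 4 replicate spots (not normalised). The probes sit in constant array flanks that are not printed.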
In turn, CTTAGCACTTGTAGTCAGCCTGCTTCCGGCTGTGGC showed an ETS1 binding intensity of 2100. On to CGTCCCCGAAAAGCCGCGGCAGAAACTTCCGGCGGT, for which the ETS1 binding intensity came out at 3130. Sequence GCCCGGCTTAGCCGCGTCGCGGAAGTCCGCTCTCTG returned an ETS1 binding intensity of 397. In turn, TGTTGCCACTGTTAGACTAGAGAGCATCCTGTTGTT came in with an ETS1 binding intensity of 851. CCCACTTCCTGTCTGCTTCCCTCCTCCGCTCAGACC displayed an ETS1 binding intensity of 28400. On to GGGACTGCAGTCCCGGGGAGCGCACCGGAAGTTCTC, for which the ETS1 binding intensity worked out at 4610.

As for AGACGGGACCGGAAGCCGGGCCGTAGGCGGCCGGGC, the ETS1 binding intensity is 12100. Turning to ACTTGACTTCCTGTGGGGTGTCTGGTGTCTGCACTT, the ETS1 binding intensity stood at 11700. Take GCGGGGCGTGTCCACGCACTTCCGGTTTTCTCGAAA: the ETS1 binding intensity amounted to 28700. The figure for GCTCGCAGCCCCAAGAGGTGGCCTTCGGTTCCGGGG is 382; for GGATCGGCCTGAGGTGTGTCTCATTTCCTGTAGGTA it is 2130.

As for CCCACTTCCTGTCCCTGCATGCTCTGGGGCAGGCAG, the ETS1 binding intensity was found to be 31100. For the sequence CACTTCCGGGTCGTCAGCTCAGTTCTGCTGTTTCTG, the ETS1 binding intensity was 26000.

For TGCCGCCTGCAGCACCCTCCCCATTTCCTGGCTGTA, the ETS1 binding intensity came out at 1190. For GTCTTACTTCCTGTCCCCGCCCACCTCGACTGTCTT the value was 22700; for TACCTACAGGAAATGAGACACACCTCAGGCCGATCC, 5550; for GATGACTTCCTCAGTTCAGGGCTATGTACGGGGGAG, 4670. In the case of CAGGGATTCCGGCTGAGTGCGGCCCCCTCAGCCTCC, the ETS1 binding intensity was 606. Consider GCCCACTTCCTGCCGTAAGAGAAATCCACTAACACA, for which the ETS1 binding intensity was 33800.

Take AACACTATTTCCTTTCTTGCTGCTCACATTTTAACA: the ETS1 binding intensity worked out at 4990.

Regarding GTGAGCTTCCCGGCGCGCGGGGGGCGGTGCGCCTTC, the ETS1 binding intensity came out at 797. The sequence CTCCCACATCCGAAGCGGCGCAACTCACAACAGCCT came in with an ETS1 binding intensity of 1140.

The sequence TCAGGAGCCACGGACGGGCGGGGCTTCCGGGAGCAA had an ETS1 binding intensity of 1170.

With ATGGATGGGGTTGCTTGCGTGAGGAAATACTTGATG, the ETS1 binding intensity was 524.

Sequence GCGCACTTCCGGGCTGGTGAACGCGTTGACGTCACC registered an ETS1 binding intensity of 35400.

CTCAGACCCTCAGTGAGGTCTGACGTCATTTCCTGC displayed an ETS1 binding intensity of 734. For TGCTTCCCGTCCGTGTCGCGGCCCTGGGGTTGGCGG the value was 8550.

As to TCTTGTTTCTTCCGTTACCGGAGCGCGGCCACGTGA, the ETS1 binding intensity was 2590. In turn, CCCAGAGCTTCCGATTGGCTCTTCTGAGGTGGCGGG registered an ETS1 binding intensity of 1750. For GGGGGAGTTTTCGGAAGCGCTAACAGCGTTGGGGCC the value was 566. AGAAAACTACATTCAATTCTCTTTACACAGGATGTT registered an ETS1 binding intensity of 661. Turning to CACGGAGCCACTTCCGGCGGCTGTGAGCGCAAAACC, the ETS1 binding intensity came to 35500. In turn, CACCCTCACGGAAACAGCTGTGTGTAAGCACCTCCA had an ETS1 binding intensity of 585. For GAGCCTGTTGCTTCCGGTTCAGAGCCCACGTGCTGG the value was 22200; for CTGCAGCGGGGATCCTTGGGGCCCTTCCGGTCGGTG, 2190; for TGACTTCCGGTCCGTAGTGGGGCCTTCGGTGGGAGT, 35800.

On to CTGCCAGAGCACACAGTTTGCACTTCCGGGGCGGGC, for which the ETS1 binding intensity came out at 2710.

The sequence CGGGAGCGGCCGAAGTGACGACTTCCGGGATGCTCC displayed an ETS1 binding intensity of 7380.

GAGGGCTGCTTCCTGCTCTGTGGAGGCCGCTGAGGG came in with an ETS1 binding intensity of 6710.

As to CTAGCAGCTTCCGAGGGGGCGGCGGCCGGAGCGAGT, the ETS1 binding intensity is 784.

Take CCGCCCACTTCCGTGTGGCCGCCGATTGGTCTTGCC: the ETS1 binding intensity amounted to 7350. CGAAGAGGAAACAAAGAAAGGTGCTGTTCTGGCGCC returned an ETS1 binding intensity of 506. On to GCAGATATCACAGACTCTCTCCTTTCCTGCTGAATA, for which the ETS1 binding intensity stood at 546.

Sequence GGTCGCTCTGGTGACGGGGGAGGAAATTCTGTCCGT showed an ETS1 binding intensity of 512. The figure for TTTCTTCCTGTTTGCATCACCCCAAATCCACTATCA is 16900.

In turn, ACACCGTGCTTTTCGGTTCCCGGAAGTCCTTCAGGC showed an ETS1 binding intensity of 1560. Regarding GAAGAGACTCCCGCCACCTTGGCCGTTTCCCCTGAT, the ETS1 binding intensity turned out to be 318.

Turning to GGAGCGCGCTGGGGACGTTTAAAGGAAATTTACAAT, the ETS1 binding intensity came to 363. The sequence TGGAGCTGTTACGGGGTCCGCGGGGAAGTCTTGGCA came in with an ETS1 binding intensity of 364.

As for CTCGTGTTTTGTAGCTGTGTTCTGTCCGGTCAGTTG, the ETS1 binding intensity came to 502 ± 32.

In turn, GCCCACGCCGCTGGGAGGTGAGACTGAAGGAAGCAC showed an ETS1 binding intensity of 402.

AACCTCCGACTTCCGGCCGCGCAGCGGAGGGCTGAG returned an ETS1 binding intensity of 32100. With GTAGCAACAGCAGGCTCACACACCGGAAGTGCTCGC, the ETS1 binding intensity came out at 9380. As for GTGCAACTGCTGTAAAAATAGGAAGTGGGGGAGGAG, the ETS1 binding intensity was found to be 861. The sequence TGTGTAATCCCCACGACAACCTAGGAAGTGGGAAAA had an ETS1 binding intensity of 410. TTTCGAGAAAACCGGAAGTGCGTGGACACGCCCCGC registered an ETS1 binding intensity of 31500. TGTTGACTCAGGAAGATGATGGCTGAGGGGGCTGCA registered an ETS1 binding intensity of 509. For the sequence CGGGAATCCACGGAATTTACTGCCGGAAGTTCGGCG, the ETS1 binding intensity was found to be 2700. On to TTGTGGACGCGGATTTGGGGGCGGGTATCCGGGCCT, for which the ETS1 binding intensity came out at 564.

For TGGTGCCAAACATCCGCTAGCCAGAGAAAAACCGAC, the ETS1 binding intensity amounted to 6500.

TGGAAGAGCCCCACGACATGTGCTTCCTGCGTGCTG: the ETS1 binding intensity came to 596.

The sequence AATGAGCCCCAGAACCCTTTTCCTTCCGGCCTGCAC showed an ETS1 binding intensity of 1300.

The record behind these values is the supplement of paper PMC10681739.
